In PubChem BioAssay AID1159580 (chemical genetic matrix, 2015):
“And” between values parts separate entries of the source, which are not always exact repeats. Equal values may be shown once. The whole screen tested about 5,500 compounds, of which about 2,000 (36%) were called active. About 18% were inconclusive and are not listed. Cut-off read from the data, not from the text of the source: active = normalized growth mostly below about 0.91 (no sharp cut-off); inconclusive = no clear call, values can overlap the other calls; inactive = mostly above about 0.92. The list shows a part of the results.

Experiment: chemical genetic growth profiling, strain panel (AID 1159580);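 note: tested at 20 µM; growth read once vehicle control cultures reached saturation at 30 °C; 1 = growth at the plate median or of vehicle wells; lower values mean less growth of the strain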
Conditions: S. cerevisiae deletion strains, growth OD

Measured: normalized growth

OC(c1cc(C(F)(F)F)nc2c(C(F)(F)F)cccc12)C1CCCCN1 (stereo not drawn)
inactive: locus YAL021C, strain ccr4, hits give low values 0.995 | locus YAL026C, strain drs2, hits give low values 0.972 | locus YAL030W, strain snc1, hits give low values 1.02 | locus YBL061C, strain skt5, hits give low values 1.01 | locus YBR009C, strain hhf1, hits give low values 1.01 | locus YBR021W, strain FUR4, hits give low values 0.965 | locus YBR023C, strain chs3, hits give low values 1 | locus YBR171W, strain sec66, hits give low values 1.02 | locus YBR229C, strain ROT2, hits give low values 0.988 | locus YBR231C, strain swc5, hits give low values 1.01 | locus YBR279W, strain paf1, hits give low values 1.02 | locus YCL011C, strain gbp2, hits give low values 1.01 | locus YCL016C, strain dcc1, hits give low values 1 | locus YCL029C, strain bik1, hits give low values 0.999 | locus YCL069W, strain vba3, hits give low values 0.999 | locus YCR088W, strain abp1, hits give low values 1.01 | locus YDL005C, strain med2, hits give low values 1.01 | locus YDL035C, strain GPR1, hits give low values 0.968 | locus YDL040C, strain nat1, hits give low values 1.02 | locus YDL074C, strain BRE1, hits give low values 0.945 | locus YDL101C, strain DUN1, hits give low values 0.993 | locus YDL134C, strain PPH21, hits give low values 0.966 | locus YDL185W, strain tfp1, hits give low values 0.979 | locus YDL192W, strain arf1, hits give low values 0.997 | locus YDR001C, strain nth1, hits give low values 1.01 | locus YDR069C, strain doa4, hits give low values 1.01 | locus YDR101C, strain arx1, hits give low values 0.993 | locus YDR137W, strain rgp1, hits give low values 1.12 | locus YDR150W, strain NUM1, hits give low values 0.995 | locus YDR159W, strain sac3, hits give low values 0.999 | locus YDR162C, strain NBP2, hits give low values 0.969 | locus YDR195W, strain ref2 1.02 | locus YDR297W, strain sur2, hits give low values 1.01 | locus YDR318W, strain mcm21, hits give low values 0.988 | locus YDR334W, strain swr1, hits give low values 1.01 | locus YDR335W, strain msn5, hits give low values 1.01 | locus YDR388W, hits give low values 0.995 | locus YDR392W, strain spt3, hits give low values 0.997 | locus YDR502C, strain sam2, hits give low values 0.987 | locus YEL003W, strain gim4, hits give low values 1.02 | locus YEL037C, strain rad23, hits give low values 1.02 | locus YEL061C, strain CIN8 (second series), hits give low values 1 | locus YEL061C, strain CIN8, hits give low values 0.994 | locus YER015W, strain faa2, hits give low values 1.01 | locus YER016W, strain bim1, hits give low values 1.01 | locus YER110C, hits give low values 0.996 | locus YER111C, strain swi4, hits give low values 1.01 | locus YER155C, strain BEM2 (second series), hits give low values 1.02 | locus YER155C, strain BEM2, hits give low values 0.997 | locus YER167W, strain BCK2, hits give low values 0.971 | locus YFR010W, strain ubp6, hits give low values 1 | locus YGL078C, strain dbp3, hits give low values 0.985 | locus YGL086W, strain mad1, hits give low values 0.988 | locus YGL167C, strain pmr1, hits give low values 1.02 | locus YGL173C, strain kem1, hits give low values 1.02 | locus YGL227W, strain vid30, hits give low values 1 | locus YGL240W, strain doc1, hits give low values 1.03 | locus YGL248W, strain PDE1, hits give low values 0.997 | locus YGL253W, strain hxk2, hits give low values 1 | locus YGR078C, strain PAC10, hits give low values 0.98 | locus YGR135W, strain pre9, hits give low values 0.973 | locus YGR229C, strain SMI1, hits give low values 0.95 | locus YGR252W, strain gcn5, hits give low values 0.922 | locus YHR013C, strain ard1, hits give low values 1 | locus YHR027C, strain rpn1, hits give low values 1.02 | locus YHR030C, strain SLT2, hits give low values 0.994 and 0.969 | locus YHR079C, strain IRE1 (second series), hits give low values 0.985 | locus YHR079C, strain IRE1, hits give low values 0.984 | locus YHR094C, strain hxt1, hits give low values 0.988 | locus YHR129C, strain ARP1, hits give low values 0.99 | locus YHR142W, strain chs7, hits give low values 0.984 | locus YHR200W, strain rpn10, hits give low values 0.996 | locus YIL066C, strain RNR3, hits give low values 0.973 | locus YIL073C, strain SPO22, hits give low values 0.979 | locus YIL125W, strain kgd1, hits give low values 0.995 | locus YIR030C, strain dcg1, hits give low values 0.99 | locus YJL092W, strain hpr5, hits give low values 1.01 | locus YJL095W, strain BCK1 (second series), hits give low values 1 | locus YJL095W, strain BCK1, hits give low values 0.969 and 0.948 | locus YJL115W, strain asf1, hits give low values 1.01 | locus YJL129C, strain trk1, hits give low values 1.02 | locus YJL134W, strain LCB3, hits give low values 0.993 | locus YJL154C, strain vps35, hits give low values 1.01 | locus YJL164C, strain tpk1, hits give low values 0.986 | locus YJL166W, strain qcr8, hits give low values 1.02 | locus YJL168C, strain set2, hits give low values 0.99 | locus YJL187C, strain SWE1 (second series), hits give low values 0.991 | locus YJR043C, strain POL32, hits give low values 0.979
